According to PubChem BioAssay AID1159580 (chemical genetic matrix, 2015):
Screen size: about 5,500 compounds; about 2,000 (36%) were called active. Not shown: some 18% with an inconclusive outcome. Rule as the data show it: active = normalized growth mostly below about 0.91 (no sharp cut-off); inconclusive = no clear call, values can overlap the other calls; inactive = mostly above about 0.92. Some of the results follow.

Assay: chemical genetic growth profiling, strain panel (AID 1159580);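 also: tested at 20 µM; growth read once vehicle control cultures reached saturation at 30 °C; 1 = growth at the plate median or of vehicle wells; lower values mean less growth of the strain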
Details: S. cerevisiae deletion strains, growth OD
[1] = locus YHR030C, strain SLT2, active compounds read low
[2] = locus YHR079C, strain IRE1, active compounds read low
[3] = locus YJL095W, strain BCK1, active compounds read low
[4] = locus YJR066W, strain TOR1, active compounds read low
[5] = locus YLR113W, strain HOG1, active compounds read low
[6] = locus YNL183C, strain NPR1, active compounds read low
[7] = locus YOR231W, strain MKK1, active compounds read low
[8] = locus YPL256C, strain CLN2, active compounds read low

Measured: normalized growth

COc1ccc(-c2oc3ccccc3c(=O)c2OC)cc1
inactive: [1] 0.882 | [2] 0.897 | [3] 0.909 | [4] 0.829 | [5] 0.934 | [6] 0.836 | [7] 0.901 | [8] 0.894

COc1ccc(-c2oc3cc(OC)c(OC)c(OC)c3c(=O)c2OC)cc1OC
inactive: locus YAL021C, strain ccr4, active compounds read low 0.98 | locus YAL026C, strain drs2, active compounds read low 0.957 | locus YAL030W, strain snc1, active compounds read low 0.979 | locus YBL061C, strain skt5, active compounds read low 0.998 | locus YBR009C, strain hhf1, active compounds read low 0.966 | locus YBR023C, strain chs3, active compounds read low 0.986 | locus YBR171W, strain sec66, active compounds read low 0.972 | locus YBR231C, strain swc5, active compounds read low 0.968 | locus YBR279W, strain paf1, active compounds read low 0.983 | locus YCL011C, strain gbp2, active compounds read low 0.972 | locus YCL016C, strain dcc1, active compounds read low 1 | locus YCL061C, strain MRC1, active compounds read low 0.993 | locus YCL069W, strain vba3, active compounds read low 0.977 | locus YCR088W, strain abp1, active compounds read low 0.976 | locus YDL005C, strain med2, active compounds read low 0.981 | locus YDL040C, strain nat1, active compounds read low 0.982 | locus YDR001C, strain nth1, active compounds read low 0.978 | locus YDR069C, strain doa4, active compounds read low 0.972 | locus YDR137W, strain rgp1, active compounds read low 0.966 | locus YDR159W, strain sac3, active compounds read low 0.966 | locus YDR195W, strain ref2 0.982 | locus YDR297W, strain sur2, active compounds read low 0.984 | locus YDR334W, strain swr1, active compounds read low 0.97 | locus YDR335W, strain msn5, active compounds read low 0.982 | locus YDR392W, strain spt3, active compounds read low 0.767 | locus YEL003W, strain gim4, active compounds read low 0.973 | locus YEL037C, strain rad23, active compounds read low 0.956 | locus YEL061C, strain CIN8 (second series), active compounds read low 0.971 | locus YER015W, strain faa2, active compounds read low 0.99 | locus YER016W, strain bim1, active compounds read low 0.986 | locus YER111C, strain swi4, active compounds read low 0.976 | locus YER155C, strain BEM2 (second series), active compounds read low 0.932 | locus YFR010W, strain ubp6, active compounds read low 0.96 | locus YGL167C, strain pmr1, active compounds read low 0.983 | locus YGL173C, strain kem1, active compounds read low 0.996 | locus YGL227W, strain vid30, active compounds read low 0.976 | locus YGL240W, strain doc1, active compounds read low 0.973 | locus YGL253W, strain hxk2, active compounds read low 0.92 | locus YHR013C, strain ard1, active compounds read low 0.956 | locus YHR027C, strain rpn1, active compounds read low 1 | [1] 1.03 | [2] 1.01 | locus YHR142W, strain chs7, active compounds read low 0.933 | locus YJL092W, strain hpr5, active compounds read low 0.966 | locus YJL095W, strain BCK1 (second series), active compounds read low 0.987 | [3] 0.972 | locus YJL115W, strain asf1, active compounds read low 0.986 | locus YJL129C, strain trk1, active compounds read low 0.979 | locus YJL154C, strain vps35, active compounds read low 0.974 | locus YJL164C, strain tpk1, active compounds read low 0.974 | locus YJL166W, strain qcr8, active compounds read low 0.978 | locus YJL187C, strain SWE1, active compounds read low 0.981 | [4] 1 | locus YKL160W, strain elf1, active compounds read low 0.998 | locus YKR026C, strain gcn3, active compounds read low 0.976 | locus YKR091W, strain srl3, active compounds read low 0.985 | locus YLL001W, strain dnm1, active compounds read low 1 | locus YLL026W, active compounds read low 0.989 | locus YLL041C, strain sdh2, active compounds read low 0.977 | locus YLR027C, strain aat2, active compounds read low 0.986 | [5] 0.902 | locus YLR221C, strain rsa3, active compounds read low 1.01 | locus YLR258W, strain gsy2, active compounds read low 0.994 | locus YLR262C, strain YPT6 (second series), active compounds read low 0.95 | locus YLR320W, strain mms22, active compounds read low 0.99 | locus YLR342W, strain FKS1, active compounds read low 0.959 | locus YLR357W, strain rsc2, active compounds read low 0.96 | locus YLR370C, strain arc18, active compounds read low 0.986 | locus YLR384C, strain iki3, active compounds read low 0.996 | locus YML120C, strain ndi1, active compounds read low 0.97 | locus YMR058W, strain fet3, active compounds read low 0.971 | locus YMR125W, strain sto1, active compounds read low 0.964 | locus YMR129W, active compounds read low 0.976 | locus YMR205C, strain PFK2, active compounds read low 0.997 | locus YMR231W, strain pep5, active compounds read low 0.992 | locus YNL071W, strain lat1, active compounds read low 0.969 | [6] 0.956 | locus YNL209W, strain ssb2, active compounds read low 0.993 | locus YNL248C, strain rpa49, active compounds read low 0.967 | locus YNL322C, strain KRE1 (second series), active compounds read low 0.989 | locus YNR049C, strain mso1, active compounds read low 0.982 | locus YOR001W, strain rrp6, active compounds read low 0.938 | locus YOR070C, strain gyp1, active compounds read low 0.983 | locus YOR080W, strain dia2, active compounds read low 0.987 | locus YOR083W, strain WHI5, active compounds read low 0.998 | locus YOR106W, strain vam3, active compounds read low 0.991 | [7] 1.02 | locus YOR265W, strain rbl2, active compounds read low 0.987 | locus YOR270C, strain vph1, active compounds read low 0.863 | locus YOR290C, strain snf2, active compounds read low 0.953 | locus YPL051W, strain arl3, active compounds read low 1 | locus YPL078C, strain atp4, active compounds read low 0.977 | locus YPL106C, strain sse1, active compounds read low 0.969 | locus YPL240C, strain hsp82, active compounds read low 0.995 | [8] 1
